Test results: PubChem BioAssay (Tox21)
Inconclusive results are not listed. Active and inactive are the calls of the source. The call rests on the fitted dose curve; in most records, active means well fitted inhibition curve with a large enough effect in the repeat runs; inconclusive means weak or mixed curves; inactive means no such curve, though single readings can be large or run the other way.

The molecules below were run against Cytochrome P450 2D6 (Homo sapiens) (UniProt P10635) (assay: Cytochrome P450 Family 2 Subfamily D Member 6 (CYP2D6) small molecule antagonists: luciferase reporter qHTS assay (AID 1671196; further: nearly all actives have a fitted effect of over 50% in size)). Settings: P450-Glo CYP2D6 enzyme assay, luciferin luminescence, 1 h; series mostly up to 115 µM; activity change, negative = inhibition: at the top concentration.
Sequence of Cytochrome P450 2D6 (Homo sapiens) (P10635 whole entry, looked up): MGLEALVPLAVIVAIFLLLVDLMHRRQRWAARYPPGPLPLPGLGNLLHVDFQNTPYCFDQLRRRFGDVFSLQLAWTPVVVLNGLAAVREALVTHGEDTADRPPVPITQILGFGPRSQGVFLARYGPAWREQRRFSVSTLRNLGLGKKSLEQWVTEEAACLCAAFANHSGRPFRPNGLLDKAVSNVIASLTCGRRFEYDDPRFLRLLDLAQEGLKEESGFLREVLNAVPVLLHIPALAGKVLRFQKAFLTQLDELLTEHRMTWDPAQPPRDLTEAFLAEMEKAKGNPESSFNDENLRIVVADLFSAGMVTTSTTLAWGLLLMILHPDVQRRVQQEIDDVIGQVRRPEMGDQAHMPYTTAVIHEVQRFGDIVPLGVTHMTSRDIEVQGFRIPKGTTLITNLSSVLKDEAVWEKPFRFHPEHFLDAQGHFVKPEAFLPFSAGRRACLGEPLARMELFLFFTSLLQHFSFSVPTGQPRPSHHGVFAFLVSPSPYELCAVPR
How it was run: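 Read-out is luminescence from luciferin formed by CYP2D6 turnover of a proluciferin substrate, recorded as relative luminescence units. Reactions ran 1 h at room temperature after NADPH regeneration solution was added.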
On the % scale 0 is the no-effect control and ±100 the full control effect; potency means the concentration at half of the fitted maximal effect.

SMILES	activity change, negative = inhibition	Potency
Clc1ccc2c(c1)Nc1ccccc1S2	-21.4% [at 53 µM] (inactive)	–
CCCCN1C(=O)c2ccccc2C1=O	-11.7% (inactive)	–
Cc1ccc(Br)cc1	-5.5% (inactive)	–
C=COCCCCO	-24.4% (inactive)	–
Cc1ccc(OC(=O)CC(C)C)cc1	-10.7% (inactive)	–
CC(C)(C)OC(=O)c1ccccc1C(=O)O	-8.53% (inactive)	–
CC(C)(C)c1ccc(N)cc1	-8.5% (inactive)	–
C[Si](C)(C)O[Si](O)(O)O	-6.3% (inactive)	–
CC(C)CC(O)Cc1ccccc1 (centres undefined)	-17.5% (inactive)	–
CCCCNCC	-21.3% (inactive)	–
CC(=O)Oc1ccc(C(C)=O)cc1	-11.9% (inactive)	–
COc1ccccc1N1CCN(CC(O)COc2cc(OC)c(OC)c(OC)c2)CC1 (centres undefined)	-23.3% [at 53 µM] (inactive)	–
COc1cc(C(=O)NC2CCCNC2)cc(OC)c1OC (centres undefined)	1.93% [at 53 µM] (inactive)	–
CCC(C)(C)C	-7.31% (inactive)	–
CC12CCCC=C1C(=O)OC2=O (centres undefined)	-21.3% (inactive)	–
CC/C=C/CCCCCCCCCCOC(C)=O	-3.55% (inactive)	–
CC(C)(C)C(=O)CC(=O)C(C)(C)C	-14% (inactive)	–
CCC(C)SSC(C)CC (centres undefined)	–	31.7 µM (active)
COC(=O)c1ccc(NC(C)=O)cc1OC	-9.88% [at 53 µM] (inactive)	–
CCN(CC)CC	–	23.6 µM (active)
N=C(N)N	-7.92% [at 53 µM] (inactive)	–
O=Cc1ccccc1S(=O)(=O)O	-14.2% (inactive)	–
CC(CC(=O)Cl)CC(C)(C)C (centres undefined)	-23.8% (inactive)	–
CCN1CCN(C(=O)N[C@@H](C(=O)N[C@@H]2C(=O)N3[C@@H]2SC(C)(C)[C@H]3C(=O)O)c2ccccc2)C(=O)C1=O	-9.28% [at 53 µM] (inactive)	–
CCCCCCCCS(=O)(=O)O	0.526% (inactive)	–
C/C=C(\C)C(=O)OC/C=C(\C)CCC=C(C)C	-21.9% (inactive)	–
NNC(=O)OCc1ccccc1	-13.8% (inactive)	–
CC(C)=CCC/C(C)=C\C#N	-7.91% (inactive)	–
CC[N+](C)(CC)CC	3.15% (inactive)	–
